Source: the supplement of paper PMC8728848
This is one part of a sample in which the strongest signals are shown more often than they occur.

How the values were obtained:
Assay in all cases: glycan array binding signal (z-score within array); higher = stronger binding
Settings in all cases: glycan notation: IUPAC condensed, linker removed
[1] = target: Fuc(a1-2)Gal(b1-3)GlcNAc(b1-2)Man(a1-3)[Fuc(a1-2)Gal(b1-3)GlcNAc(b1-2)Man(a1-6)]Man(b1-4)GlcNAc(b1-4)[Fuc(a1-6)]GlcNAc
Method in brief: (§1)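 Glycan array data were curated from 3228 arrays in the Consortium for Functional Glycomics database and kept only where the protein sequence was available. Glycan names were converted to IUPAC-condensed notation, and columns mapping to the same glycan were averaged. The binding signal is a within-array Z-score, averaged across arrays of the same protein sequence at different concentrations or buffers and across linkers. Negative Z-scores can be read as non-binding.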

[2] = target: Fuc(a1-2)Gal(b1-4)GlcNAc(b1-2)Man(a1-3)[Fuc(a1-2)Gal(b1-4)GlcNAc(b1-2)Man(a1-6)]Man(b1-4)GlcNAc(b1-4)[Fuc(a1-6)]GlcNAc
Method in brief: as §1

[3] = target: Fuc(a1-2)[Gal(a1-3)]Gal(b1-3)GlcNAc(b1-3)GalNAc
Method in brief: as §1

[4] = target: Fuc(a1-2)[Gal(a1-3)]Gal(b1-3)GlcNAc(b1-6)GalNAc
Method in brief: as §1

[5] = target: Fuc(a1-2)[Gal(a1-3)]Gal(b1-4)GlcNAc(b1-2)Man(a1-3)[Fuc(a1-2)[Gal(a1-3)]Gal(b1-4)GlcNAc(b1-2)Man(a1-6)]Man(b1-4)GlcNAc(b1-4)[Fuc(a1-6)]GlcNAc
Method in brief: as §1

[6] = target: Fuc(a1-2)[GalNAc(a1-3)]Gal(b1-3)GlcNAc(b1-3)GalNAc
Method in brief: as §1

[7] = target: Fuc(a1-2)[GalNAc(a1-3)]Gal(b1-4)GlcNAc(b1-3)[Fuc(a1-2)[GalNAc(a1-3)]Gal(b1-4)GlcNAc(b1-6)]GalNAc
Method in brief: as §1

[8] = target: Fuc(a1-3)[Gal(b1-4)]Glc6S
Method in brief: as §1

[9] = target: Fuc(a1-3)[Gal(b1-4)]GlcNAc(b1-3)GalNAc
Method in brief: as §1

[10] = target: Fuc(a1-3)[Gal3S(b1-4)]GlcNAc6S
Method in brief: as §1

[11] = target: Fuc(a1-3)[GalNAc(b1-4)]GlcNAc
Method in brief: as §1

[12] = target: Gal(a1-3)Gal(b1-3)GlcNAc(b1-2)Man
Method in brief: as §1

[13] = target: Gal(a1-3)Gal(b1-3)[Fuc(a1-4)]GlcNAc(b1-2)Man(a1-3)[Gal(a1-3)Gal(b1-3)[Fuc(a1-4)]GlcNAc(b1-2)Man(a1-6)]Man(b1-4)GlcNAc(b1-4)GlcNAc
Method in brief: as §1

[14] = target: Gal(a1-3)Gal(b1-4)[Fuc(a1-3)]GlcNAc
Method in brief: as §1

[15] = target: Gal(a1-4)Gal(b1-4)GlcNAc(b1-2)Man(a1-3)[Gal(a1-4)Gal(b1-4)GlcNAc(b1-2)Man(a1-6)]Man(b1-4)GlcNAc(b1-4)GlcNAc
Method in brief: as §1

[16] = target: Gal(b1-3)GlcNAc(a1-3)Gal(b1-4)GlcNAc
Method in brief: as §1

[17] = target: Gal(b1-3)GlcNAc(b1-2)[Gal(b1-3)GlcNAc(b1-6)]Man(a1-6)[Gal(b1-3)GlcNAc(b1-2)Man(a1-3)]Man(b1-4)GlcNAc(b1-4)GlcNAc
Method in brief: as §1

[18] = target: Gal(b1-3)GlcNAc(b1-3)Gal(b1-4)GlcNAc
Method in brief: as §1

[19] = target: Gal(b1-3)GlcNAc(b1-3)Gal(b1-4)[Fuc(a1-3)]GlcNAc
Method in brief: as §1

[20] = target: Gal(b1-3)GlcNAc(b1-3)Gal(b1-4)[Fuc(a1-3)]GlcNAc(b1-6)[Gal(b1-3)GlcNAc(b1-3)]Gal(b1-4)Glc
Method in brief: as §1

[21] = target: Gal(b1-3)GlcNAc(b1-6)[Gal(b1-3)]GalNAc
Method in brief: as §1

[22] = target: Gal(b1-4)GlcNAc(b1-3)Gal(b1-4)Glc
Method in brief: as §1

[23] = target: Gal(b1-4)GlcNAc(b1-3)Gal(b1-4)GlcNAc(b1-3)Gal(b1-4)GlcNAc(b1-3)Gal(b1-4)GlcNAc(b1-2)Man(a1-3)[Gal(b1-4)GlcNAc(b1-3)Gal(b1-4)GlcNAc(b1-3)Gal(b1-4)GlcNAc(b1-3)Gal(b1-4)GlcNAc(b1-2)Man(a1-6)]Man(b1-4)GlcNAc(b1-4)[Fuc(a1-6)]GlcNAc
Method in brief: as §1

Gal6S(b1-3)GlcNAc = target: Gal6S(b1-3)GlcNAc
Method in brief: as §1

GalNAc(a1-3)GalNAc = target: GalNAc(a1-3)GalNAc
Method in brief: as §1

[24] = target: Glc(a1-2)Glc(a1-3)Glc(a1-3)Man(a1-2)Man(a1-2)Man(a1-3)[Man(a1-2)Man(a1-3)[Man(a1-2)Man(a1-6)]Man(a1-6)]Man(b1-4)GlcNAc
Method in brief: as §1

[25] = target: GlcA(b1-3)GlcNAc(b1-4)GlcA(b1-3)GlcNAc(b1-4)GlcA(b1-3)GlcNAc(b1-4)GlcA(b1-3)GlcNAc(b1-4)GlcA(b1-3)GlcNAc(b1-4)GlcA(b1-3)GlcNAc(b1-4)GlcA(b1-3)GlcNAc(b1-4)GlcA(b1-3)GlcNAc
Method in brief: as §1

[26] = target: GlcNAc(a1-3)Gal(b1-4)GlcNAc
Method in brief: as §1

[27] = target: GlcNAc(b1-2)Man(a1-3)[GlcNAc(b1-2)Man(a1-6)]Man(b1-4)GlcNAc(b1-4)GlcNAc
Method in brief: as §1

[28] = target: GlcNAc(b1-2)Man(a1-3)[Man(a1-3)[Man(a1-6)]Man(a1-6)][GlcNAc(b1-4)]Man(b1-4)GlcNAc(b1-4)GlcNAc
Method in brief: as §1

B1: Banana lectin (Musa acuminata) (protein)
chain: MNGAIKVGAWGGNGGSAFDMGPAYRIISVKIFSGDVVDGVDVTFTYYGKTETRHYGGSGGTPHEIVLQEGEYLVGMAGEVANYHGAVVLGKLGFSTNKKAYGPFGNTGGTPFSLPIAAGKISGFFGRGGKFLDAIGVYLEPLEHHHHHH
Q: What does the source list for B1?
A: glycan array binding signal (z-score) [1]: 0.041; glycan array binding signal (z-score) [2]: 0.084; glycan array binding signal (z-score) [3]: -0.22; glycan array binding signal (z-score) [4]: -0.374; glycan array binding signal (z-score) [5]: 0.595; glycan array binding signal (z-score) [6]: -0.215; glycan array binding signal (z-score) [7]: -0.173; glycan array binding signal (z-score) [8]: -0.211; glycan array binding signal (z-score) [9]: -0.268; glycan array binding signal (z-score) [10]: -0.212; glycan array binding signal (z-score) [11]: -0.132; glycan array binding signal (z-score) [12]: -0.189; glycan array binding signal (z-score) [13]: 0.245; glycan array binding signal (z-score) [14]: -0.222; glycan array binding signal (z-score) [15]: -0.174; glycan array binding signal (z-score) [16]: 3.29; glycan array binding signal (z-score) [17]: 0.504; glycan array binding signal (z-score) [18]: -0.264; glycan array binding signal (z-score) [19]: -0.216; glycan array binding signal (z-score) [20]: -0.216; glycan array binding signal (z-score) [21]: 0.054; glycan array binding signal (z-score) [22]: -0.22; glycan array binding signal (z-score) [23]: -0.154; glycan array binding signal (z-score) (Gal6S(b1-3)GlcNAc): -0.197; glycan array binding signal (z-score) (GalNAc(a1-3)GalNAc): -0.213; glycan array binding signal (z-score) [24]: 1.56; glycan array binding signal (z-score) [25]: -0.99; glycan array binding signal (z-score) [26]: 0.842; glycan array binding signal (z-score) [27]: 0.105; glycan array binding signal (z-score) [28]: -0.039
